# From PubChem BioAssay (NCI)
# The panel holds about 79,000 compounds, 15% with a hit somewhere; the sample as a whole holds those more often. A number with no mark means an inactive call. Active and inactive are the calls of the source. Rule as the data show it: active = growth inhibition above about 70%; inactive = the rest.
# Assays:
# [1] = NCI Yeast Anticancer Drug Screen. Data for the wt1 strain (AID 149);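 also: 0% = growth of vehicle-treated wt1 cultures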; details: S. cerevisiae wt1 strain (SPY 50644) growth inhibition, stronger effect = higher value
# How it was run: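 wt1 yeast, compound-treated; % growth inhibition vs vehicle control.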
# [2] = NCI Yeast Anticancer Drug Screen. Data for the rad50EPP+ strain (AID 151);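 also: 0% = growth of vehicle-treated control cultures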; details: S. cerevisiae rad50 mutant strain, stronger effect = higher value
# How it was run: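 Yeast strain carrying rad50 alteration (rad50EPP+) exposed to compounds; growth inhibition measured relative to vehicle-treated controls.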
# [3] = NCI Yeast Anticancer Drug Screen. Data for the rad50 strain (AID 155);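 also: 0% = growth of vehicle-only cultures of the same strain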; details: S. cerevisiae rad50 strain growth inhibition, stronger effect = higher value
# How it was run: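 Genetically altered yeast (DNA repair pathway); compound treatment; growth inhibition vs vehicle ctrl.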
# [4] = NCI Yeast Anticancer Drug Screen. Data for the mec2-1 strain (AID 157); details: S. cerevisiae mec2-1 strain, stronger effect = higher value
# How it was run: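 mec2-1 yeast strain, carrying an alteration in DNA damage repair or cell cycle control, was exposed to compounds; growth inhibition was measured relative to vehicle-treated controls.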
# [5] = NCI Yeast Anticancer Drug Screen. Data for the rad14 strain (AID 159);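 also: 0% = growth of vehicle-treated control cultures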; details: S. cerevisiae rad14 strain growth inhibition, stronger effect = higher value
# How it was run: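 Test compounds were applied to a repair-deficient yeast strain. Its growth was then compared with that of cultures given vehicle alone, and inhibition was expressed relative to those controls.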
# [6] = NCI Yeast Anticancer Drug Screen. Data for the sgs1 mgt1 strain (AID 161);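 also: 0% = growth of cultures given vehicle only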; details: S. cerevisiae sgs1 mgt1 strain, stronger effect = higher value
# How it was run: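 Compounds are added to genetically altered yeast, and growth is compared with cultures given vehicle alone to give percent inhibition.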
# [7] = NCI Yeast Anticancer Drug Screen. Data for the CLN2oe strain (AID 163);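 also: 0% = growth of vehicle-only control cultures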; details: S. cerevisiae CLN2oe strain, stronger effect = higher value
# How it was run: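 Yeast cells carrying a defined cell-cycle control alteration were exposed to test compounds. Growth inhibition was scored against vehicle-treated control cultures.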
# [8] = NCI Yeast Anticancer Drug Screen. Data for the cln2 rad14 strain (AID 165);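 also: 0% = growth equal to vehicle treated cultures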; details: S. cerevisiae cln2 rad14 strain, stronger effect = higher value
# How it was run: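 Yeast carrying cln2 and rad14 alterations (cell cycle control and DNA damage repair) were exposed to compounds. Growth inhibition was measured against vehicle-treated controls.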
# [9] = NCI Yeast Anticancer Drug Screen. Data for the bub3 strain (AID 167); details: S. cerevisiae bub3 mutant strain, stronger effect = higher value
# How it was run: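 Yeast carrying a defined mutation is treated with each compound, and growth is compared with that of vehicle-exposed cells to give inhibition.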
# [10] = NCI Yeast Anticancer Drug Screen. Data for the wt2 strain (AID 169);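 also: 0% = growth of vehicle-treated yeast cultures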; details: S. cerevisiae wt2 strain growth inhibition, stronger effect = higher value
# How it was run: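 Yeast cells were exposed to test compounds, and growth inhibition was measured relative to vehicle-treated controls.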
# [11] = NCI Yeast Anticancer Drug Screen. Data for the mlh1 strain (AID 171);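 also: 0% = growth of vehicle-treated control cultures of the same strain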; details: S. cerevisiae mlh1 strain growth inhibition, stronger effect = higher value
# How it was run: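 Yeast carrying a defined genetic alteration in DNA damage repair or cell cycle control were exposed to test compounds. Growth inhibition was measured relative to vehicle-treated controls.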
# [12] = NCI Yeast Anticancer Drug Screen. Data for the sgs1 strain (AID 173);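 also: 0% = growth of vehicle-only control cultures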; details: S. cerevisiae sgs1 mutant, stronger effect = higher value
# How it was run: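 Yeast mutant strains carrying defined defects in DNA damage repair or cell cycle control were exposed to test compounds. Growth inhibition was scored against vehicle-treated controls.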
# [13] = NCI Yeast Anticancer Drug Screen. Data for the mlh1 rad18 strain (AID 175); details: S. cerevisiae mlh1 rad18 strain growth inhibition, stronger effect = higher value
# How it was run: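 Growth inhibition of the yeast strain was measured after compound exposure and expressed relative to vehicle-treated controls. The strain carries defined defects in DNA damage repair.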
# [14] = NCI Yeast Anticancer Drug Screen. Data for the rad18 strain (AID 177); details: S. cerevisiae rad18 mutant growth inhibition, stronger effect = higher value
# How it was run: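 Yeast carrying a defined DNA damage repair alteration were exposed to compounds. Growth inhibition was expressed relative to vehicle-treated controls.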
# [15] = at 5.0 µM (retest, dose inferred, filed as 0.5)
# [16] = at 50.0 µM (retest, dose inferred, filed as 5.0)
structure (smiles),measurement,setting,value
Cc1cc(NC(=S)SCc2ccc(Cl)cc2)ccc1Cl,growth inhibition,[1]; at 1.2 µM,11%
same,growth inhibition,[1]; at 3.7 µM,24%
same,growth inhibition,[1]; at 11.0 µM,63%
same,growth inhibition,[1]; at 33.0 µM,98% (active)
same,growth inhibition,[1]; at 100.0 µM,98% (active)
same,growth inhibition,[2]; at 1.2 µM,3%
same,growth inhibition,[2]; at 3.7 µM,29%
same,growth inhibition,[2]; at 11.0 µM,92% (active)
same,growth inhibition,[2]; at 33.0 µM,99% (active)
same,growth inhibition,[2]; at 100.0 µM,99% (active)
same,growth inhibition,[3]; at 1.2 µM,12%
same,growth inhibition,[3]; at 3.7 µM,10%
same,growth inhibition,[3]; [15],24%
same,growth inhibition,[3]; at 11.0 µM,44%
same,growth inhibition,[3]; at 33.0 µM,97% (active)
same,growth inhibition,[3]; [16],96% (active)
same,growth inhibition,[3]; at 50.0 µM,90.5% (active)
same,growth inhibition,[3]; at 100.0 µM,95% (active)
same,growth inhibition,[4]; at 1.2 µM,-3%
same,growth inhibition,[4]; at 3.7 µM,6%
same,growth inhibition,[4]; [15],0%
same,growth inhibition,[4]; at 11.0 µM,29%
same,growth inhibition,[4]; at 33.0 µM,98% (active)
same,growth inhibition,[4]; [16],97% (active)
same,growth inhibition,[4]; at 50.0 µM,92.5% (active)
same,growth inhibition,[4]; at 100.0 µM,98% (active)
same,growth inhibition,[5]; at 1.2 µM,-4%
same,growth inhibition,[5]; at 3.7 µM,22%
same,growth inhibition,[5]; at 11.0 µM,46%
same,growth inhibition,[5]; at 33.0 µM,99% (active)
same,growth inhibition,[5]; at 100.0 µM,98% (active)
same,growth inhibition,[6]; [15],43%
same,growth inhibition,[6]; [16],98% (active)
same,growth inhibition,[6]; at 50.0 µM,91.8% (active)
same,growth inhibition,[7]; at 1.2 µM,-3%
same,growth inhibition,[7]; at 3.7 µM,15%
same,growth inhibition,[7]; at 11.0 µM,44%
same,growth inhibition,[7]; at 33.0 µM,98% (active)
same,growth inhibition,[7]; at 100.0 µM,98% (active)
same,growth inhibition,[8]; [15],29%
same,growth inhibition,[8]; [16],95% (active)
same,growth inhibition,[8]; at 50.0 µM,90.5% (active)
same,growth inhibition,[9]; at 1.2 µM,-4%
same,growth inhibition,[9]; at 3.7 µM,-8%
same,growth inhibition,[9]; [15],48%
same,growth inhibition,[9]; at 11.0 µM,49%
same,growth inhibition,[9]; at 33.0 µM,99% (active)
same,growth inhibition,[9]; [16],98% (active)
same,growth inhibition,[9]; at 50.0 µM,91.6% (active)
same,growth inhibition,[9]; at 100.0 µM,98% (active)
same,growth inhibition,[10]; at 1.2 µM,-5%
same,growth inhibition,[10]; at 3.7 µM,20%
same,growth inhibition,[10]; at 11.0 µM,56%
same,growth inhibition,[10]; at 33.0 µM,98% (active)
same,growth inhibition,[10]; at 100.0 µM,99% (active)
same,growth inhibition,[11]; at 1.2 µM,-17%
same,growth inhibition,[11]; at 3.7 µM,-8%
same,growth inhibition,[11]; at 11.0 µM,27%
same,growth inhibition,[11]; at 33.0 µM,98% (active)
same,growth inhibition,[11]; at 100.0 µM,98% (active)
same,growth inhibition,[12]; at 1.2 µM,-9%
same,growth inhibition,[12]; at 3.7 µM,-22%
same,growth inhibition,[12]; at 11.0 µM,38%
same,growth inhibition,[12]; at 33.0 µM,98% (active)
same,growth inhibition,[12]; at 100.0 µM,98% (active)
same,growth inhibition,[13]; [15],11%
same,growth inhibition,[13]; [16],96% (active)
same,growth inhibition,[13]; at 50.0 µM,90.6% (active)
same,growth inhibition,[14]; at 1.2 µM,13%
same,growth inhibition,[14]; at 3.7 µM,35%
same,growth inhibition,[14]; at 11.0 µM,69%
same,growth inhibition,[14]; at 33.0 µM,98% (active)
same,growth inhibition,[14]; at 100.0 µM,96% (active)
OC1C#CCSCC#C/C=C\1 (stereo unspecified),growth inhibition,[1]; at 1.2 µM,9%
same,growth inhibition,[1]; at 3.7 µM,3%
same,growth inhibition,[1]; at 11.0 µM,14%
same,growth inhibition,[1]; at 33.0 µM,55%
same,growth inhibition,[1]; at 100.0 µM,97% (active)
same,growth inhibition,[2]; at 1.2 µM,-22%
same,growth inhibition,[2]; at 3.7 µM,15%
same,growth inhibition,[2]; at 11.0 µM,13%
same,growth inhibition,[2]; at 33.0 µM,23%
same,growth inhibition,[2]; at 100.0 µM,86% (active)
same,growth inhibition,[3]; at 1.2 µM,-24%
same,growth inhibition,[3]; at 3.7 µM,-17%
same,growth inhibition,[3]; [15],53%
same,growth inhibition,[3]; at 11.0 µM,34%
same,growth inhibition,[3]; at 33.0 µM,65%
same,growth inhibition,[3]; [16],100% (active)
same,growth inhibition,[3]; at 50.0 µM,81.3% (active)
same,growth inhibition,[3]; at 100.0 µM,97% (active)
same,growth inhibition,[4]; at 1.2 µM,1%
same,growth inhibition,[4]; at 3.7 µM,18%
same,growth inhibition,[4]; [15],62%
same,growth inhibition,[4]; at 11.0 µM,14%
same,growth inhibition,[4]; at 33.0 µM,54%
same,growth inhibition,[4]; [16],100% (active)
same,growth inhibition,[4]; at 50.0 µM,78.4% (active)
same,growth inhibition,[4]; at 100.0 µM,97% (active)
same,growth inhibition,[5]; at 1.2 µM,4%
same,growth inhibition,[5]; at 3.7 µM,6%
same,growth inhibition,[5]; at 11.0 µM,12%
same,growth inhibition,[5]; at 33.0 µM,51%
same,growth inhibition,[5]; at 100.0 µM,98% (active)
same,growth inhibition,[6]; [15],-4%
same,growth inhibition,[6]; [16],96% (active)
same,growth inhibition,[6]; at 50.0 µM,70.4% (active)
same,growth inhibition,[7]; at 1.2 µM,-22%
same,growth inhibition,[7]; at 3.7 µM,3%
same,growth inhibition,[7]; at 11.0 µM,-15%
same,growth inhibition,[7]; at 33.0 µM,-3%
same,growth inhibition,[7]; at 100.0 µM,77% (active)
same,growth inhibition,[8]; [15],60%
same,growth inhibition,[8]; [16],93% (active)
same,growth inhibition,[8]; at 50.0 µM,52%
same,growth inhibition,[9]; at 1.2 µM,-8%
same,growth inhibition,[9]; at 3.7 µM,-16%
same,growth inhibition,[9]; [15],16%
same,growth inhibition,[9]; at 11.0 µM,17%
same,growth inhibition,[9]; at 33.0 µM,-10%
same,growth inhibition,[9]; [16],97% (active)
same,growth inhibition,[9]; at 50.0 µM,84.2% (active)
same,growth inhibition,[9]; at 100.0 µM,96% (active)
same,growth inhibition,[10]; at 1.2 µM,-21%
same,growth inhibition,[10]; at 3.7 µM,-17%
same,growth inhibition,[10]; at 11.0 µM,6%
same,growth inhibition,[10]; at 33.0 µM,-9%
same,growth inhibition,[10]; at 100.0 µM,95% (active)
same,growth inhibition,[11]; at 1.2 µM,-1%
same,growth inhibition,[11]; at 3.7 µM,4%
same,growth inhibition,[11]; at 11.0 µM,15%
same,growth inhibition,[11]; at 33.0 µM,46%
same,growth inhibition,[11]; at 100.0 µM,96% (active)
same,growth inhibition,[12]; at 1.2 µM,20%
same,growth inhibition,[12]; at 3.7 µM,11%
same,growth inhibition,[12]; at 11.0 µM,27%
same,growth inhibition,[12]; at 33.0 µM,67%
same,growth inhibition,[12]; at 100.0 µM,97% (active)
same,growth inhibition,[13]; [15],62%
same,growth inhibition,[13]; [16],100% (active)
same,growth inhibition,[13]; at 50.0 µM,79.2% (active)
same,growth inhibition,[14]; at 1.2 µM,-27%
same,growth inhibition,[14]; at 3.7 µM,-21%
same,growth inhibition,[14]; at 11.0 µM,4%
same,growth inhibition,[14]; at 33.0 µM,49%
same,growth inhibition,[14]; at 100.0 µM,92% (active)
